The source made the active and inactive calls. How the source made its calls: active means hit-call score of the fitted dose curve at least 0.9, where 1 is the maximum; inactive means score below 0.9.

Chain of Hepatocyte nuclear factor 3-beta (Homo sapiens) (Q9Y261 whole entry, looked up, the tested form may be a part): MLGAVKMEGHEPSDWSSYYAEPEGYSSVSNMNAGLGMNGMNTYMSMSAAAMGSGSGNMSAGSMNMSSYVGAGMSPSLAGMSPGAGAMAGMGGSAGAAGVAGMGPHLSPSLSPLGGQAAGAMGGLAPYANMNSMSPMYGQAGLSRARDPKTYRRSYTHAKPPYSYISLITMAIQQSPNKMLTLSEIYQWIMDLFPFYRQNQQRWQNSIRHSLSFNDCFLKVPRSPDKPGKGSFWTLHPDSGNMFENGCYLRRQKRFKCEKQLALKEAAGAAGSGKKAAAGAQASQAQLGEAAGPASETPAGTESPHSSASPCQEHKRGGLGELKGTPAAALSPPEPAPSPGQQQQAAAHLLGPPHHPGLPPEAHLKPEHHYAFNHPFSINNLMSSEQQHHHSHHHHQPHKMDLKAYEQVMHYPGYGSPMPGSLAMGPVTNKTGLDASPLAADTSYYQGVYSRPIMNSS

Tested on in the first assay: not listed separately
The assay is described as follows: ATG_M_19_CIS: Attagene CIS-FACTORIAL HepG2 Assay for M19 Transcription Factor (Internal Marker) (AID 2282939). The following applies: HepG2 Attagene CIS-FACTORIAL M19 internal marker reporter; actives raise or lower the signal. Put shortly: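 HepG2 cells transiently transfected with cis-regulated multiple reporter transcription units were dosed for 24 h; reporter mRNA was quantified by RT-PCR, 6-FAM primer-extension labelling, HpaI digestion and capillary electrophoresis, with bidirectional fitting against DMSO baseline.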
`C1=Cc2cccc3cccc1c23`: the call was inactive.
Consider `Cc1ccc(N)c(N)c1`, for which the result was inactive.
For the compound `CN(C)c1ccccc1`, the call was inactive.
For `Cc1ccc(N)cc1`, the result was inactive.
Take `Cc1cc(N=Nc2ccccc2C)ccc1N`: the outcome was inactive.
The same measure, in the same setting: then `CC(C)(C)C(O)(CCc1ccc(Cl)cc1)Cn1cncn1` (centres undefined), with “inactive”; and `Brc1ccc(Oc2ccccc2)cc1`, with “inactive”.
Consider `Nc1ccc(Cc2ccc(N)cc2)cc1`, for which the outcome was inactive.
Regarding `CC(C)(O)c1cnn2c(-c3ccc(F)c(-c4c(F)cccc4C#N)c3)cnc2n1`, the outcome was inactive.
For the compound `O=C1CCCO1`, the compound was called inactive.
The same measure, in the same setting: then `O=[N+]([O-])C(Br)(CO)CO`, with “inactive”.
As for `CCCCCOC(=O)c1ccccc1C(=O)OCCCCC`, the compound was called inactive.
With `CCC[CH2][Sn]([Cl])([CH2]CCC)[CH2]CCC`, the compound was called inactive.

Tested on in the next assay: not listed separately
The assay is described as follows: ATG_ERE_CIS: Attagene CIS-FACTORIAL HepG2 Assay for Estrogen Response Element (ERE) (AID 2282940). The following applies: HepG2 ERE cis-reporter, Attagene RNA transcript; actives raise or lower the signal. An outline of the steps:
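HepG2 cells transiently transfected with cis-promoter-driven multiplexed reporter transcription units report endogenous TF activity. After 24 h compound exposure, reporter mRNA is quantified by RT-PCR with capillary electrophoresis fluorescence; bidirectional fitting versus DMSO baseline.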
Consider `CC(C)COC(=O)c1ccccc1C(=O)OCC(C)C`, for which the AC50 was 39.6 µM (active).
For the compound `CCC12COCN1COC2`, the call was inactive.
Regarding `Brc1ccc(Oc2ccccc2)cc1`, the AC50 was 50.8 µM (active).
For `O=[N+]([O-])C(Br)(CO)CO`, the call was inactive.
On the same count and under the same terms, then `CCCCCOC(=O)c1ccccc1C(=O)OCCCCC`, with “inactive”; and `CCC[CH2][Sn]([Cl])([CH2]CCC)[CH2]CCC`, with “inactive”; and `OCCOCCO`, with “inactive”.

Tested on in a further assay: not listed separately
The assay is described as follows: ATG_Ets_CIS: Attagene CIS-FACTORIAL HepG2 Assay for human Erythroblast Transformation Specific (ETS) (AID 2282941). Particulars: HepG2 ETS cis-reporter transcription, actives raise or lower the signal. Put shortly:
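Bidirectional fit versus DMSO of reporter mRNA signal, detected by RT-PCR and capillary electrophoresis in HepG2 cells transiently transfected with cis-element reporters and dosed 24 h.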
On to `Nc1ccc(Oc2ccc(N)cc2)cc1`, for which the outcome was inactive.
With `C1=Cc2cccc3cccc1c23`, the outcome was inactive.
As to `Cc1ccc(N)c(N)c1`, the result was inactive.
For the compound `CC(C)COC(=O)c1ccccc1C(=O)OCC(C)C`, the compound was classed as inactive.
As to `CCC12COCN1COC2`, the outcome was inactive.
In the case of `Oc1ccc2ccc3cccc4ccc1c2c34`, the call was inactive.
Take `Nc1cc(Cl)cc(C(=O)O)c1Cl`: the result was inactive.
The same measure, in the same setting: then `CN(C)c1ccccc1`, with “inactive”; and `Cc1ccc(N)cc1`, with “inactive”; and `C=CCc1ccc2c(c1)OCO2`, with “inactive”.
Take `CCCSC(=O)N(CCC)CCC`: the outcome was inactive.
Same read-out and setting: then `Cc1cc(N=Nc2ccccc2C)ccc1N`, with “inactive”; and `CN(C)C(=O)Nc1ccc(Cl)cc1`, with “inactive”.
`O=P(OCCCl)(OCCCl)OCCCl`: the result was inactive.
As to `CC(C)(C)C(O)(CCc1ccc(Cl)cc1)Cn1cncn1` (centres undefined), the call was inactive.
With `Brc1ccc(Oc2ccccc2)cc1`, the outcome was inactive.
For the compound `Nc1ccc(Cc2ccc(N)cc2)cc1`, the outcome was inactive.
For `CC(C)(O)c1cnn2c(-c3ccc(F)c(-c4c(F)cccc4C#N)c3)cnc2n1`, the call was inactive.
Turning to `CCN(CC)CCO`, the compound was called inactive.
As for `Clc1ccc(C(c2ccc(Cl)cc2)C(Cl)(Cl)Cl)cc1`, the result was inactive.
For the compound `O=C1CCCO1`, the call was inactive.
The same measure, in the same setting: the result for `O=[N+]([O-])C(Br)(CO)CO` reads “inactive”; that for `CCCCCOC(=O)c1ccccc1C(=O)OCCCCC`, “inactive”; that for `[As]#[In]`, “inactive”.
Consider `CCC[CH2][Sn]([Cl])([CH2]CCC)[CH2]CCC`, for which the call was inactive.
Turning to `c1ccc(N=Nc2ccccc2)cc1`, the compound was called inactive.
For the compound `Cc1cccc(N)c1N`, the half-maximal activity concentration (AC50) was 77.1 µM (active).
Regarding `OCCOCCO`, the compound was called inactive.

Another assay addresses Hepatocyte nuclear factor 3-beta (Homo sapiens) (UniProt Q9Y261). Nature of the assay: ATG_FoxA2_CIS: Attagene CIS-FACTORIAL HepG2 Assay for human Forkhead box A2 (FOXA2) (AID 2282942). Particulars: HepG2 cis-reporter transcription factor activity, 24 h; actives raise or lower the signal. Put shortly: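 Fluorescence signal of reporter cDNA fragments, separated by capillary electrophoresis, reflects endogenous transcription factor activity in transfected HepG2 after 24 h. Both increases and decreases fitted against DMSO.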
As for `Nc1ccc(Oc2ccc(N)cc2)cc1`, the outcome was inactive.
Consider `C1=Cc2cccc3cccc1c23`, for which the call was inactive.
As for `Cc1ccc(N)c(N)c1`, the call was inactive.
The same measure, in the same setting: the result for `CC(C)COC(=O)c1ccccc1C(=O)OCC(C)C` reads “inactive”.
`CCC12COCN1COC2`: the outcome was inactive.
For `Oc1ccc2ccc3cccc4ccc1c2c34`, the call was inactive.
For `Nc1cc(Cl)cc(C(=O)O)c1Cl`, the outcome was inactive.
Turning to `CN(C)c1ccccc1`, the result was inactive.
Regarding `Cc1ccc(N)cc1`, the compound was classed as inactive.
For the compound `C=CCc1ccc2c(c1)OCO2`, the outcome was inactive.
The same measure, in the same setting: the result for `CCCSC(=O)N(CCC)CCC` reads “inactive”.
Turning to `Cc1cc(N=Nc2ccccc2C)ccc1N`, the AC50 was 15.7 µM (active).
`CN(C)C(=O)Nc1ccc(Cl)cc1`: the outcome was inactive.
The same measure, in the same setting: the result for `O=P(OCCCl)(OCCCl)OCCCl` reads “inactive”; that for `CC(C)(C)C(O)(CCc1ccc(Cl)cc1)Cn1cncn1` (centres undefined), “inactive”; that for `Brc1ccc(Oc2ccccc2)cc1`, “inactive”.
In the case of `Nc1ccc(Cc2ccc(N)cc2)cc1`, the result was inactive.
For `CC(C)(O)c1cnn2c(-c3ccc(F)c(-c4c(F)cccc4C#N)c3)cnc2n1`, the call was inactive.
Regarding `CCN(CC)CCO`, the compound was called inactive.
In the case of `Clc1ccc(C(c2ccc(Cl)cc2)C(Cl)(Cl)Cl)cc1`, the call was inactive.
Consider `O=C1CCCO1`, for which the compound was classed as inactive.
Turning to `O=[N+]([O-])C(Br)(CO)CO`, the compound was classed as inactive.
For the compound `CCCCCOC(=O)c1ccccc1C(=O)OCCCCC`, the compound was called inactive.
Consider `[As]#[In]`, for which the result was inactive.
For `CCC[CH2][Sn]([Cl])([CH2]CCC)[CH2]CCC`, the compound was called inactive.
As to `c1ccc(N=Nc2ccccc2)cc1`, the compound was classed as inactive.
In the case of `Cc1cccc(N)c1N`, the compound was classed as inactive.
`OCCOCCO`: the compound was classed as inactive.

Tested on in the next assay: not listed separately
The assay is described as follows: ATG_FoxO_CIS: Attagene CIS-FACTORIAL HepG2 Assay for human Forkhead box O (FoxO) (AID 2282943). Particulars: HepG2 Attagene cis-reporter, FoxO element, mRNA; actives raise or lower the signal. Put shortly: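 HepG2 cells transiently transfected with cis-promoter-driven multiple reporter transcription units; 24 h after chemical dosing, reporter mRNA quantified by RT-PCR, fluorescent primer extension, HpaI digestion and capillary electrophoresis. Bidirectional fitting versus DMSO baseline.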
Take `Nc1ccc(Oc2ccc(N)cc2)cc1`: the compound was called inactive.
As for `C1=Cc2cccc3cccc1c23`, the outcome was inactive.
Consider `Cc1ccc(N)c(N)c1`, for which the result was inactive.
Still for that read-out and setting: the result for `CC(C)COC(=O)c1ccccc1C(=O)OCC(C)C` reads “inactive”; that for `CCC12COCN1COC2`, “inactive”; that for `Oc1ccc2ccc3cccc4ccc1c2c34`, “inactive”.
Consider `Nc1cc(Cl)cc(C(=O)O)c1Cl`, for which the compound was called inactive.
Take `CN(C)c1ccccc1`: the outcome was inactive.
Turning to `Cc1ccc(N)cc1`, the outcome was inactive.
Take `C=CCc1ccc2c(c1)OCO2`: the compound was called inactive.
In the case of `CCCSC(=O)N(CCC)CCC`, the outcome was inactive.
On to `Cc1cc(N=Nc2ccccc2C)ccc1N`, for which the compound was called inactive.
Same read-out and setting: then `CN(C)C(=O)Nc1ccc(Cl)cc1`, with “inactive”.
As for `O=P(OCCCl)(OCCCl)OCCCl`, the compound was called inactive.
In the case of `CC(C)(C)C(O)(CCc1ccc(Cl)cc1)Cn1cncn1` (centres undefined), the compound was classed as inactive.
In the case of `Brc1ccc(Oc2ccccc2)cc1`, the call was inactive.
On to `Nc1ccc(Cc2ccc(N)cc2)cc1`, for which the compound was classed as inactive.
Take `CC(C)(O)c1cnn2c(-c3ccc(F)c(-c4c(F)cccc4C#N)c3)cnc2n1`: the call was inactive.
For `CCN(CC)CCO`, the compound was classed as inactive.
The same measure, in the same setting: the result for `Clc1ccc(C(c2ccc(Cl)cc2)C(Cl)(Cl)Cl)cc1` reads “inactive”.
The same measure, in the same setting: then `O=C1CCCO1`, with “inactive”; and `O=[N+]([O-])C(Br)(CO)CO`, with “inactive”; and `CCCCCOC(=O)c1ccccc1C(=O)OCCCCC`, with “inactive”.
As for `[As]#[In]`, the outcome was inactive.
On the same count and under the same terms, the result for `CCC[CH2][Sn]([Cl])([CH2]CCC)[CH2]CCC` reads “inactive”; that for `c1ccc(N=Nc2ccccc2)cc1`, “inactive”.
For `Cc1cccc(N)c1N`, the outcome was inactive.
On the same count and under the same terms, the result for `OCCOCCO` reads “inactive”.

As a reminder, the AC50 is the concentration at which the activity in the assay is half-maximal.

Values taken from PubChem BioAssay (EPA / NIEHS).
